The results in this text go back to PubChem BioAssay AID651602 (The Scripps Research Institute Molecular Screening Center, 2012).

Among all 360,000 compounds or so, about 950 (0.26%) were called active. Cut-off read from the data, not from the text of the source: active = inhibition above about 11%; inactive = the rest. This excerpt belongs to a sample that is enriched for actives.

The test is described as follows: reduced absorbance of E. coli cultures with phage – HTS, RecBCD inhibitor project, primary screen (AID 651602). Particulars: growth absorbance, at 11.9 µM, stronger effect = higher value.
In the case of `CN(NS(=O)(=O)c1cccs1)c1ncc(C(F)(F)F)cc1Cl`, the inhibition – broadly, the relative decrease from the control value, in per cent – is 1.24% (inactive).

For the compound `CN[C@H]1C[C@H]2c3[nH]c4c(-c5ccccc5)cccc4c3CCN2C(=O)[C@H]1[C@H](C)O`, the inhibition is 1.58% (inactive).

With `O=C1Nc2ccccc2C1=NN=Cc1ccco1`, the inhibition is -0.54% (inactive).

As for `COc1ccccc1C(=O)N1O[C@]23C=C[C@]14C[C@@H](O)CC[C@]4(C)C2CC[C@]1(C)[C@@H]([C@H](C)/C=C/[C@H](C)C(C)C)CC[C@H]13` (some centres undefined), the inhibition was 3.99% (inactive).

Turning to `CC(C)CNc1cccc2c1S(=O)(=O)N[C@H](C)CO2`, the inhibition was 5.2% (inactive).

As to `CCOC(=O)CNC(=O)N(C)[C@H]1C[C@H]2c3[nH]c4c(-c5ccc6c(c5)OCO6)cccc4c3CCN2C(=O)[C@H]1[C@H](C)O`, the inhibition was 1.25% (inactive).

Turning to `COc1cccc(CNC(=O)[C@H]2CCCN2C(=O)[C@H]2CCCN2C(=O)c2ccc(F)cc2)c1`, the inhibition was 1.78% (inactive).

Regarding `CCOc1ccc(Cn2nnc(C(=O)Nc3ccc(OC)cc3OC)c2N)cc1`, the inhibition was 10.9% (active).

Take `COC(=O)[C@]12C[C@H](CC(=O)NCc3ccc(C)o3)C(=O)N(CCC3=CCCCC3)C1=C[C@H](C(C)(C)C)O[C@@H]2C`: the inhibition was 1.32% (inactive).

Turning to `CC(=O)C1=C(C)N(Cc2ccc(Cl)cc2)C(=S)NC1c1ccc(F)cc1` (centres undefined), the inhibition was 2.81% (inactive).

With `O=C(Nc1ccc(Br)cn1)c1ccc([N+](=O)[O-])o1`, the inhibition was 15.1% (active).

For the compound `CC(=O)C1=C(C)N(Cc2ccccc2)C(=S)NC1c1cccc(Br)c1` (centres undefined), the inhibition was 2.19% (inactive).

As to `CCOC(=O)/C=C/c1ccccc1O`, the inhibition is 4.3% (inactive).

For the compound `C[C@H](CO)N1C[C@H](C)[C@@H](CN(C)C(=O)Nc2ccccc2F)OCc2cn(nn2)CCCC1=O`, the inhibition was 0.72% (inactive).

As for `CCn1cc(S(=O)(=O)c2cccc(C)c2)c(=O)c2cc(F)c(N3CCN(C)CC3)cc21`, the inhibition is 0.96% (inactive).

Consider `C=CCn1c(=O)c(C(=O)NCc2ccc3c(c2)OCO3)c(O)c2ccccc21`, for which the inhibition was 12.1% (active).

In the case of `O=C(CO/N=C/c1ccccc1O)NNC(=O)c1ccccc1Cl`, the inhibition was 0.32% (inactive).

As for `Cc1cc(Br)cn2c(Cc3ccccc3C(F)(F)F)c(-c3ccc(C#N)cc3)nc12`, the inhibition was 4.55% (inactive).

`CC(C)[C@H]1COCCS(=O)(=O)N1Cc1ccccc1-c1cccc2c1sc1ccccc12`: the inhibition is 2.16% (inactive).

In the case of `COC(=O)C1=C(C)N(Cc2ccc(C(F)(F)F)cc2)C(=NCc2ccc(C(F)(F)F)cc2)NC1c1cccc(Cl)c1` (centres undefined), the inhibition is 1.58% (inactive).

Regarding `COc1ccc(CNS(=O)(=O)c2cc(Br)ccc2Br)cc1`, the inhibition is 0.71% (inactive).

For the compound `CCn1cc(C(=O)NCCC(=O)NCCO)c(=O)c2cc3c(cc21)OCO3`, the inhibition is 0.08% (inactive).

On to `COc1cccc(CNC(=O)c2nnn(CC(=O)Nc3cc(Cl)ccc3C)c2N)c1`, for which the inhibition was -1.55% (inactive).

On to `N#Cc1ccccc1NC(=O)COc1c(Br)cc(Br)c2cccnc12`, for which the inhibition is -0.78% (inactive).

On to `COC(=O)c1c(-c2ccc(OC)cc2)c2c(c3c4cc(OC)ccc4n(S(=O)(=O)c4ccc(F)cc4)c13)C(=O)N(C)C2`, for which the inhibition was 2.25% (inactive).

With `C=CCN1C(=O)N(Cc2ccccc2)c2ccccc2S1(=O)=O`, the inhibition is 1.27% (inactive).

With `CCOC(=O)c1ccc(NC(=O)Cn2cnc3cc(C)c(C)cc32)cc1`, the inhibition was 18.8% (active).

Regarding `C=CCn1c(=O)c(C(=O)Nc2ncccc2O)c(O)c2ccccc21`, the inhibition is 3.7% (inactive).

Consider `C[C@H](O)[C@@H]1CN2CCc3ccc(-c4ccc5c(c4)OCO5)cc3[C@@H]2C[C@@H]1N(C)C(=O)C1CCCCC1`, for which the inhibition is 4.59% (inactive).

In the case of `O=c1ccc2c(-c3ccccc3S(=O)(=O)O)c3ccc(O)c(O)c3oc-2c1O`, the inhibition is 12.7% (active).

As for `Cc1cccc(C)c1NC(=O)CN1CCN(c2ccc(F)cc2)CC1`, the inhibition was 2.55% (inactive).

For `O=C(NCc1ccccc1)[C@H]1CCCN1C(=O)[C@H]1CCCN1C(=O)N1CCOCC1`, the inhibition is 1.72% (inactive).

With `Cc1cc(OC(=O)NCCc2ccc(F)cc2)ccc1F`, the inhibition was 1.19% (inactive).

On to `Nc1nonc1-n1nnc(C(=O)N/N=C/c2cc(Br)ccc2O)c1CSC1=NCCS1`, for which the inhibition is 11.6% (active).

Regarding `O=C(NCc1ccccc1)[C@@H]1CCCN1C(=O)[C@@H](NS(=O)(=O)c1ccc(F)cc1F)C1CCCCC1`, the inhibition is 3.12% (inactive).

As to `Cc1cccc(NC(=O)CCn2c(=O)oc3ccccc32)c1`, the inhibition is 0.64% (inactive).

As to `COC(=O)[C@]12C[C@H](CC(=O)NCc3cccc(C(F)(F)F)c3)C(=O)N(Cc3ccc4c(c3)OCO4)C1=C[C@H](COCc1ccccc1)O[C@@H]2C`, the inhibition is 2.25% (inactive).

On to `O=C(N[C@H](C(=O)N1CCC[C@H]1C(=O)NCCc1ccccc1Cl)c1ccccc1)c1ccccc1`, for which the inhibition was 0.16% (inactive).

Consider `O=C(Nc1ccccc1)Nc1nnc(COc2ccccc2F)s1`, for which the inhibition was 0.84% (inactive).

Take `CCn1cc(C(=O)NCCO)c(=O)c2cc(F)c(N3CCN(C)CC3)cc21`: the inhibition is 92.5% (active).

For the compound `COc1cccc(-c2cnc(C(O)c3ccccc3OC)[nH]2)c1` (centres undefined), the inhibition was -1.64% (inactive).

On to `Cc1ccc(-c2cnc(C(O)c3cc(Cl)cc(Cl)c3)[nH]2)cc1` (centres undefined), for which the inhibition was 17.1% (active).

For the compound `CC(C)c1ccc(NC(=O)CCN2C(=O)c3ccc([N+](=O)[O-])cc3C2=O)cc1`, the inhibition is -0.16% (inactive).

As to `COC(=O)C(C)N=Cc1ccccc1` (centres undefined), the inhibition was 0.77% (inactive).

`CCN1CCN(c2nc(Nc3cc(OC)ccc3OC)nc(Nc3cc(OC)ccc3OC)n2)CC1`: the inhibition was 99.1% (active).

For `C[C@@H](CN1C2=NC[C@@H](Cc3ccccc3)N2C[C@H]1Cc1ccc(O)cc1)NC(=O)CCC1CCCCC1`, the inhibition was 2.48% (inactive).

With `CN1CCCCC(NC(=O)C(C)(C)C)C1=O` (centres undefined), the inhibition is 2.65% (inactive).

As for `CC1(C(=O)NS(=O)(=O)c2ccccc2)CCN1C(=O)Cc1ccc(-c2ccccc2)cc1` (centres undefined), the inhibition was -0.69% (inactive).

Regarding `Cc1cccc(-c2cnc(C(O)c3cc(C)cc(C)c3)[nH]2)c1` (centres undefined), the inhibition is 9.2% (inactive).

For `CC(C)(C)OC(=O)N/N=C/c1ccc(C(=O)O)cc1`, the inhibition was 1.87% (inactive).

With `Cc1ccc(NC(=O)CCC(=O)N/N=C/c2ccco2)c(C)c1`, the inhibition was 0% (inactive).

Turning to `CC1(C)OC(=O)C2=C(CC(CCc3ccccc3)OC2c2ccc(Cl)cc2)O1` (centres undefined), the inhibition is 0.56% (inactive).

As to `C[C@@H]1ON(C)[C@H]2C[C@H]3c4cc(N5CCOCC5)ccc4CCN3C[C@@H]12`, the inhibition is 1.27% (inactive).

On to `CCN1C(=O)N[C@@H]2C[C@H](C(=O)N3CCCC3)[C@H](C)[C@H](c3ccccc3)C[C@@H]21`, for which the inhibition is 4.26% (inactive).

With `CC1CCN(C(=O)Cn2cc(C(=O)c3ccco3)c3ccccc32)CC1`, the inhibition was 2.64% (inactive).

Turning to `Oc1c(CN2CCN(c3ccc(F)cc3)CC2)cc(Cl)c2cccnc12`, the inhibition is 13% (active).

With `Cc1[nH]c2ccccc2c1CC(=O)Nc1ccc(Nc2cccnc2)c(-c2cccc(Cl)c2)c1`, the inhibition was 3.75% (inactive).

Take `Cc1[nH]nc2c1C(c1ccc(Br)cc1)NC2=O` (centres undefined): the inhibition was 2.87% (inactive).

Take `COc1ccccc1CCn1cnc(-c2ccccc2)c1C(C)C`: the inhibition was 1.47% (inactive).

`C#CCN([C@@H](C)C(=O)OCC)S(=O)(=O)c1ccc(Br)cc1F`: the inhibition was 1.36% (inactive).

Take `Cc1ccc2nc(-c3ccc(CN4CCC(n5cc(-c6ccccc6)[nH]c5=O)CC4)cc3)c(-c3ccccc3)nc2c1`: the inhibition was 2.06% (inactive).

For the compound `O=C(NC(Nc1nc2ccc([N+](=O)[O-])cc2s1)(C(F)(F)F)C(F)(F)F)c1ccccc1`, the inhibition is 12.8% (active).

Consider `COc1cccc(-c2cc(CNC(=O)[C@@H](Cc3ccccc3)NC(=O)[C@H]3O[C@@H](n4cnc(C(N)=O)n4)[C@H](O)[C@@H]3O)no2)c1`, for which the inhibition was 2.06% (inactive).

Take `Cc1ccc(NC(=O)N2c3ccccc3SC2c2ccco2)c(C)c1` (centres undefined): the inhibition was 5.53% (inactive).

As for `Cc1cccc(NC(=O)Cn2cc(C(=O)c3ccco3)c3ccccc32)c1`, the inhibition is 16.3% (active).

In the case of `COC(=O)Cc1nnn2c1[C@H](C)[C@H](c1ccccc1Br)OCC2`, the inhibition was -1.01% (inactive).

On to `CCCCCCCCN1C(=O)[C@@H](CC(=O)NCc2ccccc2)C[C@@]2(C(=O)OC)C1=C[C@H](C(C)(C)C)O[C@@H]2C`, for which the inhibition was 1.01% (inactive).

In the case of `CN1C(=O)C(Br)(Br)CC1c1cccnc1` (centres undefined), the inhibition is 2.07% (inactive).

On to `Oc1cccc(/C=N/Nc2ccc(Cl)nn2)c1O`, for which the inhibition was 13.1% (active).

Take `COc1cccc(/C=N/Nc2ncc(C(F)(F)F)cc2Cl)c1O`: the inhibition is 24.4% (active).

With `CCc1ccc(C2=CC(=O)CC(C)(C)C2=O)cc1`, the inhibition was 1.83% (inactive).

Regarding `N#Cc1cccc(C(=O)NCC2CCN(C(=O)C(=O)c3cc4ccccc4o3)CC2)c1`, the inhibition is 1.78% (inactive).

Consider `CC[C@H](NC(=O)[C@H](Cc1ccccc1)NC(=O)[C@H]1O[C@@H](n2cnc3c(=O)[nH]c(N)nc32)[C@H](O)[C@@H]1O)c1ccccc1`, for which the inhibition is 3.64% (inactive).

As for `O=C(NNC(=O)c1cc(S(=O)(=O)N2CCCCC2)ccc1Cl)c1ccccc1O`, the inhibition is 1.7% (inactive).

For the compound `COc1ccc(-c2ccc3c(n2)CCCN3S(=O)(=O)c2ccc(C)cc2)cc1`, the inhibition is 4.42% (inactive).

Regarding `Cc1sc2nc(CSCC(=O)Nc3c(Cl)cccc3Cl)[nH]c(=O)c2c1C`, the inhibition is -1.33% (inactive).

In the case of `COC(=O)C1=C(C)N(Cc2ccccc2C(F)(F)F)C(=NCc2ccc(C(F)(F)F)cc2)NC1c1ccc(F)cc1` (centres undefined), the inhibition is 7.76% (inactive).

Turning to `Cc1cc(NCCc2c[nH]c3ccccc23)ccc1Oc1cccnc1`, the inhibition was 1.27% (inactive).

As for `Cc1ccc(NC(=O)Nc2nnc(-c3ccncc3)s2)cc1`, the inhibition was 12.4% (active).
